Measles CPE: protection of cells from measles virus | Measles virus-infected cells, CPE protection, absorbance | AID 841 | protection (pct of control), % at 4 µM | 140,000 compounds, 1.5% hits; in the data active = protection mostly above about 24%, no sharp cut-off; inactive = mostly below about 26%
MT1-MMP txn act: activates MT1-MMP transcription; 86,000 compounds, 0.16% hits; activation factor at 10 µM; HT1080 MT1-MMP promoter luciferase reporter, luminescence, overnight; stronger effect = higher value;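 active = activation factor of at least 2 for MT1-MMP transcription at 10 µM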
Smad3 inh: inhibitors of human Smad3 transcription factor binding. TR-FRET Smad3/Dy647-FoxH1 peptide binding, europium anti-His. P84022. inhibition, % at 25 µM. AID 630. 88,000 compounds, 0.29% hits;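 active = compounds that reduce the energy-transfer binding signal between the protein and its labelled peptide by more than half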;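 also: 0% = Smad3 plus labelled peptide maximal FRET and 100% = peptide-only background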
Target sequence (P84022 whole entry, looked up): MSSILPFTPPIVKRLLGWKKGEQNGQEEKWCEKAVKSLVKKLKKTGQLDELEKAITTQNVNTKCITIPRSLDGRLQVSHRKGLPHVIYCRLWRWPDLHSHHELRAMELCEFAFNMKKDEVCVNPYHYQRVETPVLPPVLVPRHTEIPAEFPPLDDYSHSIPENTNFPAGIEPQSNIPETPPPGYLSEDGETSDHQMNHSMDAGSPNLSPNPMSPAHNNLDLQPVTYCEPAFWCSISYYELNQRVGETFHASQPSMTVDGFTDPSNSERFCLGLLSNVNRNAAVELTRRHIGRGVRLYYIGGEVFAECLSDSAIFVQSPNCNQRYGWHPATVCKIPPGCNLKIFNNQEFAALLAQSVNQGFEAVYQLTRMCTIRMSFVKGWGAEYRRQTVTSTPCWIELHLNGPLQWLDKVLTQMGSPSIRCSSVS
Numbers without * were called inactive; · = no result given. In the library only some 1.7% were active in any assay of this set; here they are far more common.

SMILES | Measles CPE | MT1-MMP txn act | Smad3 inh
Cc1cc(SCC(=O)c2ccc(Br)cc2)cc(C)[o+]1 | · | · | -7.2
O=C(/C=C/c1ccc(Cl)cc1)NCc1ccco1 | 18.5* | · | ·
Cn1ncc(Br)c1C(=O)OCC(=O)Nc1nc(-c2ccccc2)cs1 | 35.2* | 1.1 | 6.1
Cc1ccc2[nH]c(=O)c(CNS(=O)(=O)c3ccccc3)c(-c3ccccc3)c2c1 | 12.4 | · | ·
Cc1cccc(C(=O)Nc2ccccc2SCC2CSc3nc4ccccc4c(=O)n32)c1 (stereo not given) | 25.4* | · | ·
N#CC(C#N)=CNCCN1CCN(C=C(C#N)C#N)CC1 | · | · | 2.7
CC(C)=CC(=O)OCC(=O)Nc1ccc(Cl)cn1 | 13.9 | 1.1 | -7.8
COc1ccc(C(=O)n2nnc3ccccc32)cc1OC | 6.1 | · | ·
COc1ccc(N2CCN(c3nc4ccccc4n3CC(=O)c3ccccc3)CC2)cc1 | 6.6 | 1.2 | 0.8
OCCN[C@@H]1c2cc(Cl)ccc2-c2c(Cl)cc(Cl)cc21 | · | · | 44.9
N#Cc1c(Nc2ccccc2)sc(C(=O)c2ccccc2)c1N | 68.5* | · | ·
COc1ccccc1NC(=O)c1ccc(NC(=O)CSc2n[nH]c(N)n2)cc1 | 4.7 | · | ·
Cc1ccc(C(C)(C)C)cc1S(=O)(=O)Nc1cccc(S(=O)(=O)NC2=NCCC2)c1 | 6.9 | · | ·
c1ccc(CSc2ccc(-c3cccs3)nn2)cc1 | 27.7* | · | ·
O=C(CSc1cccc[n+]1[O-])Nc1cc2c(cc1Cl)C(=O)c1ccccc1C2=O | 24.1* | · | ·
Cc1ccc(C(=O)Nc2ccccc2SCC2CSc3nc4ccccc4c(=O)n32)cc1 (stereo not given) | 63.0* | · | ·
Cc1ccc(C(=O)CSC2=C(C#N)C(c3ccco3)C3=C(CC(C)(C)CC3=O)N2)cc1 (stereo not given) | 1.1 | · | -1.6
COc1ccc(Cl)cc1N(CC(=O)Nc1ccccc1C(=O)NCc1ccco1)S(C)(=O)=O | 46.3* | 1 | -4.2
O=C(NCCN1CCOCC1)/C(=C\c1ccc(Br)cc1)NC(=O)c1cccs1 | 9.2 | · | ·
C[N+](C)(C)c1cc2c(nn1)Nc1ccccc1S2 | · | · | 40.8
COC(=O)c1sc2ncn(-n3c(C)ccc3C)c(=O)c2c1C | 6.3 | 1.2 | 59.8*
Cc1cccc(OCCC(=O)Nc2ccc(F)c(Cl)c2)c1 | 3.9 | · | ·
CC(C)c1ccc(/C(C(=O)O)=C(\O)C(=O)O)cc1 | · | · | 14.5
COC(=O)C1(Cc2ccccc2)C2c3cc(C(=O)N4CCCC4)n(Cc4ccc(OC(F)(F)F)cc4)c3CC2CN1C(=O)c1ccccc1 (stereo not given) | · | 1.2 | ·
ClC(=Nc1cccc2ccccc12)N(c1ccccc1)c1ccccc1 | · | · | 3.3
SMILES | Measles CPE | MT1-MMP txn act | Smad3 inh
CCCSc1nc(N)nc(-c2cccs2)c1C#N | 25.4 | · | ·
Cc1cc(C(=O)OCC(=O)Nc2nc(-c3ccccc3)cs2)c(C)o1 | 11.7 | 1.1 | 2.4
O=C(O)CSC1=NCCN1 | · | 1.2 | 10.7
O=C(O)CSc1n[nH]c(=O)[nH]c1=O | · | · | -18.7
COc1ccc(N2CCN(c3ncccn3)CC2)cc1 | 27.9* | · | ·
COc1ccc(/C=N/N2CCN(c3ccccc3OC)CC2)cc1OC | 2.9 | · | ·
O=C(CCC(=O)c1ccc(F)cc1)Nc1cc(Cl)cc(Cl)c1 | 32.2 | · | ·
O=c1cc(O)c2c(=O)n(-c3ccccc3)c3c(c2o1)CCCCCC3 | 35.8* | · | ·
CC(=O)Nc1ccc([N+](=O)[O-])cn1 | 4.6 | · | ·
CCC1=C2CC[C@H]3C(=O)NC(=O)[C@H]3[C@H]2[C@@]2(C)C(=NCC(=O)OC)OC(=O)N2C1=O | · | 1.2 | ·
Cc1cccc2sc(NC(=O)Cn3cccc3)nc12 | 76.8* | 1 | 5.8
C[C@H]1[C@H](C)CC[C@@]2(C(=O)O)CC[C@@]3(C)C(=CC[C@H]4[C@]5(C)C[C@H](O)[C@@H](O)[C@@](C)(CO)[C@H]5[C@H](O)C[C@@]43C)[C@H]12 | · | · | 86.1*
COC(=O)c1ccc(CN2[C@@H]3C[C@@H](O)CC[C@@H]3C[C@H]2C(=O)OC)cc1 | · | 1.1 | ·
CCOCCCNS(=O)(=O)c1ccc(-n2cnnn2)c(OC)c1 | 3.1 | 1.2 | 13.1
O=S(=O)(O)[C@@H](c1ccccc1)[C@@H](O)c1ccccc1 | · | · | 2.5
O=C(c1ccccc1)N1CCN(C(=O)c2ccncc2)CC1 | · | 1.3 | -7.2
Cc1cccc(OCC(=O)N2CCC(c3ccccc3)C2)c1 (stereo not given) | 2.9 | 1.3 | 8.7
NC(=O)COC(=O)CC(NC(N)=O)c1ccc(Cl)cc1 (stereo not given) | 36.9* | · | ·
C/C(=N/NC(=O)c1sc(=S)n(C)c1C)c1ccccc1 | 5.4 | · | ·
CCC1=C2CC[C@H]3C(=O)N(c4ccccc4)C(=O)[C@H]3[C@H]2[C@@]2(Cc3ccccc3)C(=NCCOC)OC(=O)N2C1=O | · | 1.2 | ·
O=C(/C=C/c1ccc(S(=O)(=O)NCc2ccco2)cc1)NCc1ccccc1Cl | 6.5 | · | ·
COCCn1c(C(=O)N2CCCC2)cc2c1C[C@H]1CN(C(=O)c3ccccc3)[C@@](Cc3ccc(OC)cc3)(C(=O)OC)[C@@H]21 | · | 1.1 | ·
Cc1ccc(NC(=O)CN(c2ccc(Cl)cc2)S(=O)(=O)c2cc([N+](=O)[O-])ccc2Cl)cc1 | 5.5 | · | ·
CCC(=O)Nc1cccc(-c2cnc3ccccc3n2)c1 | 40.5* | · | 8.2
O=C(O)c1cc(C(=O)C(=O)c2cc(C(=O)O)c(O)c3ccccc23)c2ccccc2c1O | · | · | 39.0
SMILES | Measles CPE | MT1-MMP txn act | Smad3 inh
CCCCc1ccc(NC(=S)Nc2ccc(Cl)c(S(=O)(=O)N(C)C)c2)cc1 | 3.8 | · | ·
O=C(O)CCc1nc(-c2ccccc2-n2cccc2)no1 | · | · | -4.5
COC(=O)[C@@]1(Cc2ccccc2)[C@H]2c3cc(C(=O)N(C)C)n(CCO)c3C[C@H]2CN1C(=O)c1ccccc1 | · | 1.1 | ·
CNc1ccc(Br)cc(C(=O)/C=C/c2ccc3c(c2)OCO3)c1=O | 53.8* | · | ·
O=C(/C=C/c1ccccc1)N/C(=C/c1ccccc1)C(=O)N1CCCCC1 | 47.3* | · | ·
Cc1c(C(=O)NCC2CCCO2)cccc1[N+](=O)[O-] (stereo not given) | 14.2 | · | ·
Cc1cccc2sc(NC(=O)CSCc3ccccc3)nc12 | 36.3 | 1.1 | 0.8
Cc1cc(C)c2cc(C#N)c(N3CCCC3)nc2c1 | 37.8* | 1.1 | 6.7
c1ccc(-n2nnnc2CN2CCOCC2)cc1 | 4.7 | · | ·
CC1CCCC(n2c(=S)[nH]c3ccccc3c2=O)C1C (stereo not given) | 32.3* | 1.1 | -9.6
COC(=O)c1ccc(C(NC(=O)OCc2ccccc2)/C(C)=C/[C@@H](C)C(=O)NCc2cc(F)cc(F)c2)cc1 (stereo not given in full) | · | 1.1 | ·
O=C(CSC1=NCCN1)C1COc2ccccc2O1 (stereo not given) | 30.7* | 1 | -7.6
CCC1SC2=NC(C)=C(C(=O)OCC(C)C)C(/C=C/c3ccccc3OC)N2C1=O (stereo not given) | 7.4 | 1.2 | 4.7
CCOC(=O)Cc1csc(/C(=N/O)C(N)=O)n1 | 32.8* | 1.1 | -2.8
C=CCN1C(=O)C(C)(C)N(C(C)=O)c2ccccc21 | 20.4* | · | ·
Cc1cc(C)cc(NC(=O)CSc2nnc(CNC(=O)c3cccs3)o2)c1 | 1.9 | · | -0.8
O=C(O)c1ccncc1.O=C(O)c1ccncc1.[Cl][Pt]([Cl])([Cl])[Cl] | · | · | 71.6*
O=C(Nc1ccc2c(c1)OCO2)c1ccc2c(c1)OCO2 | 19.5 | · | ·
CCC1(c2ccc(F)cc2)NC(=O)N(CC(=O)N2CCOCC2)C1=O (stereo not given) | · | 1.1 | 6.1
O=C(CN1CCCCC1)NCCNc1ccc(C(F)(F)F)cc1[N+](=O)[O-] | 8.0 | · | ·
O=C(Nc1ccc2c(c1)OCO2)c1ccc(Cl)s1 | 54.4* | 1.1 | 4.4
COc1cc(/C=N/NC(=O)CCN2CCN(C(c3ccccc3)c3ccccc3)CC2)ccc1O | 28.0* | · | ·
CCCCCCN(C(=O)CCCCCN1C(=O)NC(C2CC2)C(C(=O)OCc2ccccc2)=C1C)C(C(=O)NCCCC)c1ccc(OCC(=O)OC)c(C(=O)OC)c1 (stereo not given) | · | 1 | ·
Cc1cc(SCC(=O)c2cc(C)n(C)c2C)nc2ccccc12 | 1.7 | · | ·
Cc1ccc(C[n+]2cccc(-c3ccccc3)c2)c(C)c1 | 3.3 | · | ·
Cc1cccc(C)c1NC(=S)Nc1c(C)n(C)n(-c2ccccc2)c1=O | 15.4 | · | ·
Cc1cc(S(=O)(=O)NCC(c2ccccc2)c2ccccc2)ccc1-n1cnnn1 | 23.2* | 1.1 | -5.1
CCN(Cc1cc(Cl)cc(C)c1O)Cc1c(O)ccc2ccccc12 | · | · | 6.9
[O-][N+](CCO)(CCO)c1ncnc2nc[nH]c12 | · | · | -12.9
Cc1cc(Br)ccc1OCCCCN1CCC(C)CC1 | 7.7 | · | ·

High-throughput results as filed in PubChem.
